From PubChem BioAssay (EPA / NIEHS) come the findings set out here.

Calls of active or inactive are those of the source. How the source made its calls: active means hit-call score of the fitted dose curve at least 0.9, where 1 is the maximum; inactive means score below 0.9.

Read-out in the test: Interleukin 6 Receptor (IL6R), IL6R (gene 3570)
In words: LTEA_HepaRG_IL6R: Life Technologies and Expression Analysis (LTEA) Assay for Interleukin 6 Receptor (IL6R) using HepaRG (AID 2283510).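 On AC50: TaqMan qRT-PCR signal normalized to ACTB GAPDH and POLR2A housekeeping genes.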 The following applies: mRNA level, 48 h; actives raise or lower the signal. The protocol:
LTEA_HepaRG is a cell based, multiplexed-readout assay that uses HepaRG, a human liver cell line, with measurements taken at 48 hours after chemical dosing on a 96-well plate.LTEA_HepaRG_IL6R is one of 102 assay component(s) measured in the LTEA HepaRG cell culture assay. It is a marker of Inflammation.Data from the assay component LTEA_HepaRG_IL6R was analyzed into 1 endpoint. This assay endpoint, LTEA_HepaRG_IL6R, was analyzed with bidirectional fitting relative to DMSO as the negative control and baseline of activity. Using a type of inducible reporter, measures of mRNA induction for gain or loss-of-signal activity can be used to understand regulation of transcription factor activity. To generalize the intended target to other relatable targets, this assay endpoint is annotated to the cytokine receptor intended target family, where the subfamily is JAK-STAT cytokine receptor.
A total of 1060 chemcials from the ToxCast library were tested in eight-point concentration-response experiments. Cell culture and cytotoxicity assays were conducted at Thermo Fisher Scientific's Custom Services facility (Madison, WI). A single lot of human HepaRG cells (Thermo Fisher Scientific, Frederick, MD) was used for the cell culture experiments. 96-well format collagen type I coated plates of human HepaRG cells were prepared using established methods. Briefly, cryopreserved HepaRG cells were thawed, plated at a density of approximately 100,000 cells/well in HepaRG Thaw, Plate, and General Purpose media (HPRG770, Thermo Fisher Scientific), and incubated for 48 hours. 0.5% DMSO was selected as vehicle control to balance the requisite need of DMSO in HepaRG cultures to maintain differentiation (for example, baseline metabolism, proportions of hepatocytes vs. cholangiocytes), while enabling further hepatic receptor pathway activation (for example, PXR and CAR) in response to chemical exposure. 48 hours after plating, the culture medium was replaced with HepaRG Serum-Free Incudtion Media. Cells were exposed to each test chemical in duplicate and maintained in CO2 incubators for another 48 hours. Chemical plates were thawed to room temperature and 200x concentrations of treatment groups were prepared. 8-point conentration-reponse curves were made with the highest exposure at 100 uM, followed by half-log dilutions, all in 0.5% DMSO. Each test plate contained variouse controls, induction positive controls (1mM phenobarbital), cytotoxicity positive controls ([…] aflatoxin B1), vehicle controls (0.5% DMSO), and total lysis controls (0.5% DMSO). Cell morphology images were taken using an Essen IncuCyte FLR automated microscope, with six 96-well plates imaged in about 24 minutes. Images were captured and exported and JPEG files. Spent culture media was transfered to black-well plates for the LDH assay, and remaining media was sorted at -80 C for later use. Cells were treated with RLT buffer and frozen until shipped for gene expression analysis. Total RNA was isolated from the cell suspension in 75 uL of Buffer RLT (Qiagen, Germantown, MD 20874) by Quintiles/Expression Analysis (Durham, NC) using a custom isolation procedure. Total RNA from each plate well was transferred to a preamplification plate. Fluidigm's 96.96 Dynamic ArrayTM (Fluidigm, Amsterdam, the Netherlands) technology was used for gene expression analyses by quantitative reverse transcription polymerase chain reaction (qRT-PCR, performed by Quintiles/Expression Analysis, Durham, NC)89. Standard TaqManTM Assays (Applied Biosystems/ThermoFisher Scientific, Foster City, CA) were used to assess the expression of 93 genes selected based on their selectivity and sensitivity to important hepatic receptors known to be modulated by environmental chemicals; importance in human hepatocyte functionality; and hepatotoxicity. […]
On to `O=C1CCCO1`, for which the outcome was inactive.
As for `C=CCc1ccc2c(c1)OCO2`, the compound was classed as inactive.
Still for that read-out and setting: then `OCCCBr`, with “inactive”; and `Clc1ccc(C(c2ccc(Cl)cc2)C(Cl)Cl)cc1`, with “inactive”.
Take `Cc1ccc(N=C=O)cc1N=C=O`: the result was inactive.
With `[As]#[In]`, the result was inactive.
Take `CN(C)C(=O)Nc1ccc(Cl)cc1`: the compound was classed as inactive.
Regarding `ClC1=C(Cl)C2(Cl)C3C(Cl)C=CC3C1(Cl)C2(Cl)Cl` (stereo not given), the outcome was inactive.
With `CC(C)(OOC(C)(C)c1ccccc1)c1ccccc1`, the call was inactive.
Take `CCNS(=O)(=O)C(F)(F)C(F)(F)C(F)(F)C(F)(F)C(F)(F)C(F)(F)C(F)(F)C(F)(F)F`: the compound was called inactive.
The same measure, in the same setting: then `Oc1ccc2ccc3cccc4ccc1c2c34`, with “inactive”; and `Clc1ccc(Cl)c(Cl)c1`, with “inactive”; and `c1ccc(C2CO2)cc1` (stereo not given), with “inactive”.
One may read the AC50 as the midpoint of the concentration-response curve, whichever way the signal moves. Consider `Cc1cc(N=Nc2ccccc2C)ccc1N`, for which the AC50 is 2.45 µM (active).
As to `Brc1ccc(Oc2ccccc2)cc1`, the call was inactive.
As for `CCC(C)c1ccc(O)cc1` (stereo not given), the call was inactive.
With `CS(=O)(=O)NC(=O)c1cc(Oc2ccc(C(F)(F)F)cc2Cl)ccc1[N+](=O)[O-]`, the call was inactive.
Regarding `CNC(=O)Oc1cccc2c1OC(C)(C)C2`, the compound was called inactive.
Take `CCCCOC(=O)c1ccccc1C(=O)OCc1ccccc1`: the compound was called inactive.
As for `OCCCl`, the outcome was inactive.
As to `O=Cc1ccco1`, the compound was classed as inactive.
Regarding `CN(C)c1ccccc1`, the result was inactive.
As to `O=[N+]([O-])c1ccc(Oc2ccc(Cl)cc2Cl)cc1`, the call was inactive.
Regarding `CC(C)(O)c1cnn2c(-c3ccc(F)c(-c4c(F)cccc4C#N)c3)cnc2n1`, the outcome was inactive.
On the same count and under the same terms, then `c1ccc2c(c1)-c1cccc3cccc-2c13`, with “inactive”; and `Clc1ccc(C(c2ccc(Cl)cc2)C(Cl)(Cl)Cl)cc1`, with “inactive”; and `c1ccc(N=Nc2ccccc2)cc1`, with “inactive”.
For the compound `C[N+](C)(C)CC1CO1` (stereo not given), the result was inactive.
With `CC(C)(C)OOC(=O)c1ccccc1`, the call was inactive.
In the case of `CN(C)c1ccc(C(=O)c2ccc(N(C)C)cc2)cc1`, the call was inactive.
As for `COc1cc(C=O)cc2c1[C@H](COC(N)=O)[C@]1(OC(C)=O)ON2C[C@H]2[C@@H]1N2C(C)=O`, the AC50 was 24.7 µM (active).
As for `ClCCOCCCl`, the compound was classed as inactive.
Take `O=C(O)C1C2CCC(O2)C1C(=O)O` (stereo not given): the AC50 is 26.4 µM (active).
Turning to `Cn1cc(-c2ccccc2)c(=O)c(-c2cccc(C(F)(F)F)c2)c1`, the call was inactive.
Turning to `CCN(CC)CCO`, the compound was classed as inactive.
`O=C(Nc1ccccc1)c1ccccc1I`: the result was inactive.
Turning to `Nc1ccc(Cc2ccc(N)cc2)cc1`, the outcome was inactive.
The same measure, in the same setting: then `CCOc1cccc(C2(N3CCN(c4ccccc4)CC3)CCC(C)CC2)c1` (stereo not given), with “inactive”; and `O=C(Oc1ccc(Br)cc1)N1CCN2CCC1CC2`, with “inactive”.
Regarding `CC(C)COC(=O)c1ccccc1C(=O)OCC(C)C`, the outcome was inactive.
